Results: PubChem BioAssay AID2314 (National Center for Advancing Translational Sciences (NCATS), 2010)
Screen size: about 300,000 compounds; about 37,000 (12%) were called active. Many of the other results were omitted from the sample, so actives are more common in it than they were. Unmarked numbers belong to inactive results. Cut-off read from the data, not from the text of the source: active = max response mostly above about 13% (no sharp cut-off); inactive = mostly below about 14%.

Test: Cycloheximide Counterscreen for Small Molecule Inhibitors of Shiga Toxin; note: read at 38.3 µM for the half of the compounds with a filed dose; 0% is about no effect
Details: cell reporter, cycloheximide protein synthesis inhibition counterscreen; active compounds read high

With `CCOc1cc(/C=C2/C(=N)N3OC(C)=CC3=NC2=O)ccc1OC` as the molecule, how does the max response read?
The max response was 4.64%.

Which max response does the source give for `CCN(CC(=O)Nc1ccc(C)c(S(=O)(=O)N(C)C)c1)Cc1ccccc1` here?
The max response was 10.7%.

Which max response does the source give for `CCCc1cc(=O)[nH]c(SCC(=O)N2C(C)CCCC2C)n1` (stereo not drawn) here?
The max response was -2.36%.

With `CCOc1ccc(NC(=S)N2CCC(NC(=O)c3ccccc3)CC2)cc1` as the molecule, how does the max response read?
Its max response is -1.64%.

For `Cc1cccc(N2CCN(Cc3nc(C4CC4)no3)CC2)n1`, which max response is on record?
Its max response is -2.08%.

Which max response does the source give for `COC(=O)Cc1csc(/N=C/c2c(O)n(-c3cccc(C(F)(F)F)c3)c(=O)c3ccccc23)n1` here?
The max response was -0.585%.

Which max response does the source give for `COc1cccc(C(=O)Nc2nnc(S(=O)(=O)N(C)c3ccccc3)s2)c1` here?
The max response was -2.81%.

With `CN(NS(=O)(=O)c1cccs1)c1ncc(C(F)(F)F)cc1Cl` as the molecule, how does the max response read?
Its max response is -0.853%.

With `CCCN1CCN(C(=O)CCCNC(=O)c2ccc(Cl)cc2)CC1` as the molecule, how does the max response read?
Its max response is -2.8%.

With `C=CCN(C(=O)Nc1ccc2oc(C)nc2c1)c1ccccc1` as the molecule, how does the max response read?
The max response was 44.6% (active).

For `O=S(=O)(c1cccc(-c2cn3ccccc3n2)c1)N1CCCC1`, which max response is on record?
Its max response is 13.9%.

With `O=c1cc(-c2ccc(O)cc2)oc2c([C@@H]3O[C@H](CO)[C@@H](O)[C@H](O)[C@H]3O)c(O)cc(O)c12` as the molecule, how does the max response read?
Its max response is -8.35%.

Which max response does the source give for `CC(=O)Nc1ccc(S(=O)(=O)Nc2ccc(-c3ccc4nnc(C)n4n3)cc2)cc1` here?
Its max response is -1.66%.

Which max response does the source give for `COc1cc(OC)c(C(=O)NC2CCCCCC2)cc1OC` here?
The max response was -2.09%.

With `CC(=O)Nc1ccc(S(=O)(=O)N2CCN(C3CCCCCCC3)CC2)cc1` as the molecule, how does the max response read?
The max response was -5.2%.

Which max response does the source give for `Cc1ccccc1N1CCN(CCCN2C(=O)C3CCCCN3C2=O)CC1` (stereo not drawn) here?
Its max response is -0.589%.

With `Cc1scc(C(=O)NNC(=S)NCC(C)C)c1C` as the molecule, how does the max response read?
Its max response is -0.894%.

Which max response does the source give for `Cc1cc(C)nc(NC(=O)/C=C/c2ccc(Cl)cc2)n1` here?
Its max response is 17.8% (active).

Which max response does the source give for `Nc1nonc1-n1nnc(C(=O)N/N=C\c2ccncc2)c1CN1CCCCC1` here?
The max response was -1.14%.

With `O=C(Nc1cccc2cccnc12)c1cccc(N2C(=O)CCC2=O)c1` as the molecule, how does the max response read?
The max response was -3.63%.

Which max response does the source give for `COc1cc(NC(=O)c2cccnc2SC)cc(OC)c1` here?
The max response was -1.86%.

With `NS(=O)(=O)c1ccc(-c2ccc(/C=C3\SC(=O)NC3=O)o2)cc1` as the molecule, how does the max response read?
Its max response is -2.44%.

For `Cc1ccc(S(=O)(=O)/N=C(\CN2CCOCC2)N2CCOCC2)cc1`, which max response is on record?
Its max response is -4.56%.

Which max response does the source give for `Cc1ccc(NC(=S)N(Cc2ccco2)C(C)c2cccs2)cc1` (stereo not drawn) here?
Its max response is 15.6% (active).

With `Cc1ccc(OCC(=O)NCCCNC(=O)c2ccco2)cc1C` as the molecule, how does the max response read?
Its max response is -3.33%.

For `O=C(COC(=O)Cn1cnc2ccccc21)Nc1cccc2c1C(=O)c1ccccc1C2=O`, which max response is on record?
The max response was -4.76%.

With `CCOc1ccc(NC(=O)c2ccc(NC(=O)C3CCCO3)cc2)cc1` (stereo not drawn) as the molecule, how does the max response read?
Its max response is 14.7%.

For `Cc1nnc(CN(C)Cc2cn[nH]c2-c2ccc(-c3ccccc3)cc2)o1`, which max response is on record?
Its max response is 14.6% (active).

With `COc1ccc(N2CCC(N3CCN(C)C(CCO)C3)CC2)cc1` (stereo not drawn) as the molecule, how does the max response read?
The max response was -1.24%.

For `Cc1n[nH]c(C)c1S(=O)(=O)N1CCCC(C(=O)Nc2ccc(Br)cc2)C1` (stereo not drawn), which max response is on record?
Its max response is -4.38%.

For `CCn1c(SCC(=O)N/N=C/C=C/c2ccccc2[N+](=O)[O-])nnc1-c1ccccc1`, which max response is on record?
The max response was 8.3%.

With `COc1ccccc1NC(=O)C1CCCN(c2cc(C)nc3ncnn23)C1` (stereo not drawn) as the molecule, how does the max response read?
Its max response is -3.74%.

With `Cc1ccc(-c2nn(-c3ccccc3)cc2/C=N/NC(=O)c2ccc3c(c2)OCO3)cc1` as the molecule, how does the max response read?
Its max response is 16.9% (active).

For `CCOC(=O)C(CC)/C(C)=N\NC(=O)c1cccc(C)c1` (stereo not drawn), which max response is on record?
The max response was 27.9% (active).

With `CCn1nnnc1SCC(=O)c1ccc(C)cc1C` as the molecule, how does the max response read?
The max response was 56.3% (active).

Which max response does the source give for `CN(CC(=O)NC1CCCCC1)S(=O)(=O)c1ccc(Br)s1` here?
The max response was 6.95%.

Which max response does the source give for `CCN(CC)CCCSc1nc2ccccc2s1` here?
The max response was 36% (active).

Which max response does the source give for `Cn1c(=N)n(CC(O)c2ccccc2)c2ccccc21` (stereo not drawn) here?
The max response was 70.1% (active).

Which max response does the source give for `O=C(CNC(=O)COc1ccccc1)NCCc1ccccn1` here?
The max response was 5.88%.

Which max response does the source give for `CC(=O)Nc1ccc(CN2CCN(Cc3ccc(F)c(F)c3)C(CCO)C2)cc1` (stereo not drawn) here?
Its max response is -0.733%.

For `CCOc1ccc(Br)cc1S(=O)(=O)Nc1ccc(C(=O)OC(C)C(=O)N(C)c2ccccc2)cc1` (stereo not drawn), which max response is on record?
Its max response is 0.522%.

With `O=S(=O)(Nc1ccc(OC(F)(F)F)cc1)c1cccc2nonc12` as the molecule, how does the max response read?
Its max response is -2.47%.

With `COc1ccc(Cl)cc1NC(=O)CN(C)C(=O)CCCc1c[nH]c2ccccc12` as the molecule, how does the max response read?
Its max response is -3.1%.

With `C=CCNC(=O)c1ccc2c3n(nc2c1)-c1ccc(C)cc1CO3` as the molecule, how does the max response read?
The max response was 34.5% (active).

With `COc1cc(OC)cc(-c2nnc(SCC(=O)Nc3ccc(C(=O)O)cc3)s2)c1` as the molecule, how does the max response read?
The max response was -1.06%.

For `CS(=O)(=O)c1ccc2nnn(OCC(=O)Nc3cccc(C#N)c3)c2c1`, which max response is on record?
The max response was -3.01%.

Which max response does the source give for `Cc1ccc(Cn2cc(C(=O)NN)c(=O)c3ccc(F)cc32)cc1` here?
The max response was -3.85%.

For `COc1ccc(C(=O)COC(=O)c2ccc3ccccc3n2)cc1`, which max response is on record?
The max response was 20.4% (active).

For `Cc1nn(Cc2ccc(Cl)cc2)c(Cl)c1/C=N/NC(=O)CNc1ccccc1F`, which max response is on record?
The max response was -0.244%.

With `O=C(Cc1ccccn1)c1ccc(O)cc1O` as the molecule, how does the max response read?
Its max response is -6.13%.

With `O=C(CSc1ccc(-c2ccco2)nn1)Nc1cccc(F)c1` as the molecule, how does the max response read?
The max response was 26% (active).

With `CC(=O)c1ccc(S(=O)(=O)N(C)CCCC(=O)N(C)Cc2ccccc2F)cc1` as the molecule, how does the max response read?
The max response was 2.54%.

For `OC(c1ccccc1)C(CN1CCOCC1)c1ccccc1` (stereo not drawn), which max response is on record?
Its max response is 6.46%.

For `Cc1cc(CNC(=O)C2CCC(=O)N(CCc3ccc(Cl)cc3)C2)no1` (stereo not drawn), which max response is on record?
The max response was 0.258%.

For `Cc1cccc(NC(=O)COc2ccccc2C)n1`, which max response is on record?
Its max response is 47.9% (active).

With `CC(C)(C)C1C/C(=C/c2ccco2)C(=O)/C(=C/c2ccco2)C1` (stereo not drawn) as the molecule, how does the max response read?
Its max response is 46.9% (active).

Which max response does the source give for `C=CCc1cc(S(=O)(=O)c2ccc(O)c(CC=C)c2)ccc1O` here?
The max response was -2.33%.

Which max response does the source give for `O=C(COC(=O)c1ccc(F)cc1)NCCCc1ccccc1` here?
Its max response is -9.6%.

With `O=C(Oc1cccnc1)c1cc2ccccc2oc1=O` as the molecule, how does the max response read?
The max response was -1.97%.

For `Cc1ccccc1CSc1nnc(-c2ccccn2)n1N`, which max response is on record?
The max response was 27% (active).

For `CN1CCN(C(=O)/C(=C\c2ccc3c(c2)OCO3)NC(=O)c2cccs2)CC1`, which max response is on record?
The max response was -1.19%.

With `CCN(CC)CCCNC(=O)c1cc2c(=O)[nH]c3ccc(C)cc3c2s1` as the molecule, how does the max response read?
Its max response is 0.225%.

With `COc1ccc(CCN(C(=O)COc2ccccc2)c2nc(-c3ccccc3)cs2)cc1OC` as the molecule, how does the max response read?
Its max response is 5.03%.

Which max response does the source give for `CC1(C)CC(CC(=O)O)C(=O)O1` (stereo not drawn) here?
The max response was -0.893%.

Which max response does the source give for `Fc1ccc(-c2ccc(-c3nn4c(-c5ccco5)nnc4s3)o2)cc1` here?
Its max response is 12.8% (active).

With `Cc1sc2nc(CSCC(=O)Nc3c(Cl)cccc3Cl)[nH]c(=O)c2c1C` as the molecule, how does the max response read?
Its max response is 13.5%.

With `O=C(c1c(F)cccc1F)N1CCN(c2ncc(Br)cn2)CC1` as the molecule, how does the max response read?
The max response was -1.54%.

With `CCc1cccc(NC(=O)CCNS(=O)(=O)c2cccc3nonc23)c1` as the molecule, how does the max response read?
Its max response is -2.33%.

With `CCOc1ccc(C(C)=O)cc1COC(=O)c1cnc(Cl)c(Cl)c1` as the molecule, how does the max response read?
The max response was -0.208%.

For `Cc1nc(Cl)cc(N/N=C/c2ccccc2)n1`, which max response is on record?
Its max response is 9.02% (active).

Which max response does the source give for `CCCc1nn2c(=O)cc(CSCC(=O)Nc3cccc(C)c3)nc2s1` here?
Its max response is -2.96%.

For `CCOC(=O)c1cnc(SCC(=O)Nc2ccccc2C(=O)OC)nc1N`, which max response is on record?
Its max response is -1.91%.

With `COc1ccc(Cl)cc1C(=O)NNC(=S)NC(=O)/C=C/c1ccco1` as the molecule, how does the max response read?
Its max response is 0.62%.

Which max response does the source give for `CCOC(=O)c1c(S(=O)(=O)Nc2cccc(Cl)c2)c(C)n(C)c1C` here?
The max response was 5.3%.

Which max response does the source give for `CCOc1ccc(CN2CCNC(=O)C2CC(=O)NCCCC2CCCC2)cc1` (stereo not drawn) here?
The max response was 16.3%.

With `Fc1ccc(-c2csc(-c3ccc(C4SCCS4)cc3)n2)cc1F` as the molecule, how does the max response read?
The max response was 8.6%.

For `CC(C)c1ccccc1OCC(O)CN(CC(O)COc1cccc2ccccc12)C(C)C` (stereo not drawn), which max response is on record?
Its max response is -5.17%.

Which max response does the source give for `Cc1noc(C)c1CCC(=O)N1CCCC(CO)(Cc2ccccc2)C1` (stereo not drawn) here?
Its max response is 30.9% (active).

For `CC(=O)c1ccc(NC(=O)Nc2ccc([N+](=O)[O-])cc2C)cc1`, which max response is on record?
Its max response is -0.717%.

Which max response does the source give for `COc1cc(/C=N/NC(=O)Cc2ccccc2)cc(OC)c1OC` here?
The max response was -1.38%.

For `CCC(Oc1ccccc1C)C(=O)Nc1ccc(S(=O)(=O)Nc2cc(C)on2)cc1` (stereo not drawn), which max response is on record?
The max response was -7.98%.

Which max response does the source give for `CCCc1cc(=O)[nH]c(SCC(=O)Nc2sc3c(c2C#N)CCCC3)n1` here?
Its max response is -1.28%.

With `COc1ccc(-n2c(C)cc(C(=O)CN3C(=O)NC4(CCc5ccccc54)C3=O)c2C)cc1` (stereo not drawn) as the molecule, how does the max response read?
Its max response is 3.03%.

Which max response does the source give for `CCOC(=O)c1c(NC(=O)c2ccc(N3CCOCC3)c([N+](=O)[O-])c2)sc(C)c1C` here?
The max response was 1.25%.

Which max response does the source give for `CC(=O)CCC(=O)c1ccc2ccccc2c1` here?
Its max response is 48.4% (active).

For `CC(=O)c1cccc(NC(=O)CN2C(=O)c3cccnc3Oc3ccc(Cl)cc32)c1`, which max response is on record?
The max response was 8.12%.

With `COc1ccc(/C=N/NC(=O)CNC(=O)c2ccc(S(=O)(=O)N3CCCC3)cc2)c(OC)c1` as the molecule, how does the max response read?
Its max response is -1.52%.

For `COc1ccc2cc(S(=O)(=O)Nc3ccccn3)ccc2c1`, which max response is on record?
Its max response is -3.68%.

Which max response does the source give for `CC(=O)n1cc([C@@H]2C=C(C(=O)N3CCN(Cc4ccc5c(c4)OCO5)CC3)O[C@H](OCc3ccc(CO)cc3)C2)c2ccccc21` here?
The max response was 0.854%.

With `CCOc1ccccc1-c1cc(C(=O)N2CCOCC2)c2ccccc2n1` as the molecule, how does the max response read?
The max response was -3.29%.

Which max response does the source give for `O=C(O)C1CCN(C(=O)c2cc(F)cc3c2OCOC3)CC1` here?
The max response was -2.01%.

For `COc1ccccc1C(=O)Nn1c(-c2cccs2)nc2ccccc2c1=O`, which max response is on record?
Its max response is 2.63%.

With `CC(C)Cn1c(N)c(C(=O)COC(=O)CN2C(=O)C3CC=CCC3C2=O)c(=O)n(C)c1=O` (stereo not drawn) as the molecule, how does the max response read?
Its max response is 1.25%.
